# Reference: PMC11006913
# Experiments:
# Experiment in all cases: PBM; 200 nM protein, PBS
# Settings in all cases: dsDNA, one strand shown
# [1] = target: HESX1 (Homo sapiens, UniProt Q9UBX0 95-180, R165K)
# [2] = target: SHOX (Homo sapiens, UniProt O15266 103-189)
# [3] = target: ALX4 (Homo sapiens, UniProt Q9H161 200-286, Q225E)
# [4] = target: HESX1 (Homo sapiens, UniProt Q9UBX0 95-180)
# [5] = target: MSX2 (Homo sapiens, UniProt P35548 130-214, R199I)
# [6] = target: ALX1 (Homo sapiens, UniProt Q15699 118-204, L144V)
# [7] = target: ALX3 (Homo sapiens, UniProt O95076 139-225, N203Q)
# [8] = target: SHOX (Homo sapiens, UniProt O15266 103-189, R173C)
# [9] = target: ALX1 (Homo sapiens, UniProt Q15699 118-204, L144R)
# [10] = target: ALX3 (Homo sapiens, UniProt O95076 139-225)
# [11] = target: PROP1 (Homo sapiens, UniProt O75360 56-141)
# [12] = target: HESX1 (Homo sapiens, UniProt Q9UBX0 95-180, R109Q)
# [13] = target: PROP1 (Homo sapiens, UniProt O75360 56-141, R99H)
# [14] = target: ALX3 (Homo sapiens, UniProt O95076 139-225, L168Q)
# [15] = target: HESX1 (Homo sapiens, UniProt Q9UBX0 95-180, P111T)
# [16] = target: ALX3 (Homo sapiens, UniProt O95076 139-225, L168V)
# [17] = target: PROP1 (Homo sapiens, UniProt O75360 56-141, F88S)
# [18] = target: HESX1 (Homo sapiens, UniProt Q9UBX0 95-180, F115L)
# [19] = target: ALX1 (Homo sapiens, UniProt Q15699 118-204)
# [20] = target: ALX3 (Homo sapiens, UniProt O95076 139-225, N203S)
# Chain of ALX3 (Homo sapiens, UniProt O95076 139-225, N203S) (O95076 139-225 N203S): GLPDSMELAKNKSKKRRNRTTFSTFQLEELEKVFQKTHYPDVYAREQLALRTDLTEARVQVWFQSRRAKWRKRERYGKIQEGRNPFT
# Chain of ALX4 (Q9H161 200-286 Q225E): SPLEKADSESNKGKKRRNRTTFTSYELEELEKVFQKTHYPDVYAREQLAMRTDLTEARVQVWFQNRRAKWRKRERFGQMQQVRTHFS
# Chain of ALX1 (Homo sapiens, UniProt Q15699 118-204) (Q15699 118-204): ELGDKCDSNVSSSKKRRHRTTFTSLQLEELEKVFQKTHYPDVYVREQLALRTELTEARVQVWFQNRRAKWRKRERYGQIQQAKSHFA
# Chain of HESX1 (Homo sapiens, UniProt Q9UBX0 95-180, R165K) (Q9UBX0 95-180 R165K): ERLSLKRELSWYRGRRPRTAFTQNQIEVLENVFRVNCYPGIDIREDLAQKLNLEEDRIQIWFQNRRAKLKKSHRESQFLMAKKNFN
# Chain of SHOX (Homo sapiens, UniProt O15266 103-189) (O15266 103-189): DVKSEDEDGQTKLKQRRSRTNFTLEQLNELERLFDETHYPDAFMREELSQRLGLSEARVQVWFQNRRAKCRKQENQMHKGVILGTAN
# Chain of ALX3 (Homo sapiens, UniProt O95076 139-225) (O95076 139-225): as the sequence (O95076 139-225 N203S) above, with S65N counted along it
# Chain of ALX3 (Homo sapiens, UniProt O95076 139-225, L168Q) (O95076 139-225 L168Q): as the sequence (O95076 139-225 N203S) above, with L30Q, S65N counted along it
# Chain of MSX2 (P35548 130-214 R199I): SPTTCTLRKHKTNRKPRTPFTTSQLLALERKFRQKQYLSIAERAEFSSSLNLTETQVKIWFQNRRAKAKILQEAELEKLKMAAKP
# Chain of HESX1 (Homo sapiens, UniProt Q9UBX0 95-180, P111T) (Q9UBX0 95-180 P111T): as the sequence (Q9UBX0 95-180 R165K) above, with P17T, K71R counted along it
# Chain of ALX3 (Homo sapiens, UniProt O95076 139-225, L168V) (O95076 139-225 L168V): as the sequence (O95076 139-225 N203S) above, with L30V, S65N counted along it
# Chain of ALX1 (Homo sapiens, UniProt Q15699 118-204, L144R) (Q15699 118-204 L144R): as the sequence (Q15699 118-204) above, with L27R counted along it
# Chain of HESX1 (Homo sapiens, UniProt Q9UBX0 95-180, R109Q) (Q9UBX0 95-180 R109Q): as the sequence (Q9UBX0 95-180 R165K) above, with R15Q, K71R counted along it
# Chain of ALX3 (Homo sapiens, UniProt O95076 139-225, N203Q) (O95076 139-225 N203Q): as the sequence (O95076 139-225 N203S) above, with S65Q counted along it
# Chain of PROP1 (Homo sapiens, UniProt O75360 56-141, R99H) (O75360 56-141 R99H): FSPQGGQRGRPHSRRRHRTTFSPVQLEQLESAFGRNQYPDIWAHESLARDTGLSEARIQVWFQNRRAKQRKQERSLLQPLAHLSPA
# Chain of HESX1 (Homo sapiens, UniProt Q9UBX0 95-180, F115L) (Q9UBX0 95-180 F115L): as the sequence (Q9UBX0 95-180 R165K) above, with F21L, K71R counted along it
# Chain of PROP1 (Homo sapiens, UniProt O75360 56-141, F88S) (O75360 56-141 F88S): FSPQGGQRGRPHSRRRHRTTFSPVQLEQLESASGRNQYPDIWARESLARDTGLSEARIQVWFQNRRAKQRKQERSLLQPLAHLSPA
# Chain of SHOX (Homo sapiens, UniProt O15266 103-189, R173C) (O15266 103-189 R173C): as the sequence (O15266 103-189) above, with R71C counted along it
# Chain of PROP1 (Homo sapiens, UniProt O75360 56-141) (O75360 56-141): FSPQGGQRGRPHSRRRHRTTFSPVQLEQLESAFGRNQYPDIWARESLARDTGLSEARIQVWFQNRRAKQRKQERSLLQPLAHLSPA
# Chain of ALX1 (Homo sapiens, UniProt Q15699 118-204, L144V) (Q15699 118-204 L144V): as the sequence (Q15699 118-204) above, with L27V counted along it
# Chain of HESX1 (Homo sapiens, UniProt Q9UBX0 95-180) (Q9UBX0 95-180): as the sequence (Q9UBX0 95-180 R165K) above, with K71R counted along it
sequence,measurement,setting,value
ATAATTGA,binding signal,[1],"13.1 upbm affinity estimate (log intensity, higher = more binding, comparable within an allelic series)"
same,binding signal,[2],"12.3 upbm affinity estimate (log intensity, higher = more binding, comparable within an allelic series)"
same,binding signal,[3],"13.3 upbm affinity estimate (log intensity, higher = more binding, comparable within an allelic series)"
same,binding signal,[4],"13.1 upbm affinity estimate (log intensity, higher = more binding, comparable within an allelic series)"
same,binding signal,[5],"12.8 upbm affinity estimate (log intensity, higher = more binding, comparable within an allelic series)"
same,binding signal,[6],"11.7 upbm affinity estimate (log intensity, higher = more binding, comparable within an allelic series)"
same,binding signal,[7],"8.47 upbm affinity estimate (log intensity, higher = more binding, comparable within an allelic series)"
same,binding signal,[8],"9.68 upbm affinity estimate (log intensity, higher = more binding, comparable within an allelic series)"
same,binding signal,[9],"11.5 upbm affinity estimate (log intensity, higher = more binding, comparable within an allelic series)"
same,binding signal,[10],"12.5 upbm affinity estimate (log intensity, higher = more binding, comparable within an allelic series)"
same,binding signal,[11],"11.6 upbm affinity estimate (log intensity, higher = more binding, comparable within an allelic series)"
same,binding signal,[12],"9.23 upbm affinity estimate (log intensity, higher = more binding, comparable within an allelic series)"
same,binding signal,[13],"11.8 upbm affinity estimate (log intensity, higher = more binding, comparable within an allelic series)"
same,binding signal,[14],"10.7 upbm affinity estimate (log intensity, higher = more binding, comparable within an allelic series)"
same,binding signal,[15],"11.7 upbm affinity estimate (log intensity, higher = more binding, comparable within an allelic series)"
same,binding signal,[16],"10.2 upbm affinity estimate (log intensity, higher = more binding, comparable within an allelic series)"
same,binding signal,[17],"7.86 upbm affinity estimate (log intensity, higher = more binding, comparable within an allelic series)"
same,binding signal,[18],"8.13 upbm affinity estimate (log intensity, higher = more binding, comparable within an allelic series)"
same,binding signal,[19],"12.3 upbm affinity estimate (log intensity, higher = more binding, comparable within an allelic series)"
same,binding signal,[20],"8.62 upbm affinity estimate (log intensity, higher = more binding, comparable within an allelic series)"
CAATTAAA,binding signal,[1],"12.6 upbm affinity estimate (log intensity, higher = more binding, comparable within an allelic series)"
same,binding signal,[2],"12 upbm affinity estimate (log intensity, higher = more binding, comparable within an allelic series)"
same,binding signal,[3],"13.5 upbm affinity estimate (log intensity, higher = more binding, comparable within an allelic series)"
same,binding signal,[4],"12.6 upbm affinity estimate (log intensity, higher = more binding, comparable within an allelic series)"
same,binding signal,[5],"13.1 upbm affinity estimate (log intensity, higher = more binding, comparable within an allelic series)"
same,binding signal,[6],"11.7 upbm affinity estimate (log intensity, higher = more binding, comparable within an allelic series)"
same,binding signal,[7],"8.41 upbm affinity estimate (log intensity, higher = more binding, comparable within an allelic series)"
same,binding signal,[8],"9.46 upbm affinity estimate (log intensity, higher = more binding, comparable within an allelic series)"
same,binding signal,[9],"11.5 upbm affinity estimate (log intensity, higher = more binding, comparable within an allelic series)"
same,binding signal,[10],"12.6 upbm affinity estimate (log intensity, higher = more binding, comparable within an allelic series)"
same,binding signal,[11],"11.6 upbm affinity estimate (log intensity, higher = more binding, comparable within an allelic series)"
same,binding signal,[12],"9.38 upbm affinity estimate (log intensity, higher = more binding, comparable within an allelic series)"
same,binding signal,[13],"11.6 upbm affinity estimate (log intensity, higher = more binding, comparable within an allelic series)"
same,binding signal,[14],"10.7 upbm affinity estimate (log intensity, higher = more binding, comparable within an allelic series)"
same,binding signal,[15],"11.3 upbm affinity estimate (log intensity, higher = more binding, comparable within an allelic series)"
same,binding signal,[16],"10.3 upbm affinity estimate (log intensity, higher = more binding, comparable within an allelic series)"
same,binding signal,[17],"7.64 upbm affinity estimate (log intensity, higher = more binding, comparable within an allelic series)"
same,binding signal,[18],"7.76 upbm affinity estimate (log intensity, higher = more binding, comparable within an allelic series)"
same,binding signal,[19],"12.2 upbm affinity estimate (log intensity, higher = more binding, comparable within an allelic series)"
same,binding signal,[20],"8.55 upbm affinity estimate (log intensity, higher = more binding, comparable within an allelic series)"
CAATTATG,binding signal,[1],"12.7 upbm affinity estimate (log intensity, higher = more binding, comparable within an allelic series)"
same,binding signal,[2],"12.1 upbm affinity estimate (log intensity, higher = more binding, comparable within an allelic series)"
same,binding signal,[3],"13.1 upbm affinity estimate (log intensity, higher = more binding, comparable within an allelic series)"
same,binding signal,[4],"12.9 upbm affinity estimate (log intensity, higher = more binding, comparable within an allelic series)"
same,binding signal,[5],"12.8 upbm affinity estimate (log intensity, higher = more binding, comparable within an allelic series)"
same,binding signal,[6],"11.7 upbm affinity estimate (log intensity, higher = more binding, comparable within an allelic series)"
same,binding signal,[7],"8.45 upbm affinity estimate (log intensity, higher = more binding, comparable within an allelic series)"
same,binding signal,[8],"9.62 upbm affinity estimate (log intensity, higher = more binding, comparable within an allelic series)"
same,binding signal,[9],"11.4 upbm affinity estimate (log intensity, higher = more binding, comparable within an allelic series)"
same,binding signal,[10],"12.4 upbm affinity estimate (log intensity, higher = more binding, comparable within an allelic series)"
same,binding signal,[11],"11.5 upbm affinity estimate (log intensity, higher = more binding, comparable within an allelic series)"
same,binding signal,[12],"9.11 upbm affinity estimate (log intensity, higher = more binding, comparable within an allelic series)"
same,binding signal,[13],"11.5 upbm affinity estimate (log intensity, higher = more binding, comparable within an allelic series)"
same,binding signal,[14],"10.5 upbm affinity estimate (log intensity, higher = more binding, comparable within an allelic series)"
same,binding signal,[15],"11.2 upbm affinity estimate (log intensity, higher = more binding, comparable within an allelic series)"
same,binding signal,[16],"9.96 upbm affinity estimate (log intensity, higher = more binding, comparable within an allelic series)"
same,binding signal,[17],"7.66 upbm affinity estimate (log intensity, higher = more binding, comparable within an allelic series)"
same,binding signal,[18],"7.82 upbm affinity estimate (log intensity, higher = more binding, comparable within an allelic series)"
same,binding signal,[19],"12.3 upbm affinity estimate (log intensity, higher = more binding, comparable within an allelic series)"
same,binding signal,[20],"8.59 upbm affinity estimate (log intensity, higher = more binding, comparable within an allelic series)"
CAATTAAG,binding signal,[1],"13 upbm affinity estimate (log intensity, higher = more binding, comparable within an allelic series)"
same,binding signal,[2],"12.3 upbm affinity estimate (log intensity, higher = more binding, comparable within an allelic series)"
same,binding signal,[3],"13.4 upbm affinity estimate (log intensity, higher = more binding, comparable within an allelic series)"
same,binding signal,[4],"12.9 upbm affinity estimate (log intensity, higher = more binding, comparable within an allelic series)"
same,binding signal,[5],"12.8 upbm affinity estimate (log intensity, higher = more binding, comparable within an allelic series)"
same,binding signal,[6],"11.7 upbm affinity estimate (log intensity, higher = more binding, comparable within an allelic series)"
same,binding signal,[7],"8.48 upbm affinity estimate (log intensity, higher = more binding, comparable within an allelic series)"
same,binding signal,[8],"10.1 upbm affinity estimate (log intensity, higher = more binding, comparable within an allelic series)"
same,binding signal,[9],"11.4 upbm affinity estimate (log intensity, higher = more binding, comparable within an allelic series)"
same,binding signal,[10],"12.5 upbm affinity estimate (log intensity, higher = more binding, comparable within an allelic series)"
same,binding signal,[11],"11.6 upbm affinity estimate (log intensity, higher = more binding, comparable within an allelic series)"
same,binding signal,[12],"9.81 upbm affinity estimate (log intensity, higher = more binding, comparable within an allelic series)"
same,binding signal,[13],"11.8 upbm affinity estimate (log intensity, higher = more binding, comparable within an allelic series)"
same,binding signal,[14],"10.7 upbm affinity estimate (log intensity, higher = more binding, comparable within an allelic series)"
same,binding signal,[15],"11.7 upbm affinity estimate (log intensity, higher = more binding, comparable within an allelic series)"
same,binding signal,[16],"10.2 upbm affinity estimate (log intensity, higher = more binding, comparable within an allelic series)"
same,binding signal,[17],"7.75 upbm affinity estimate (log intensity, higher = more binding, comparable within an allelic series)"
same,binding signal,[18],"7.88 upbm affinity estimate (log intensity, higher = more binding, comparable within an allelic series)"
same,binding signal,[19],"12.3 upbm affinity estimate (log intensity, higher = more binding, comparable within an allelic series)"
same,binding signal,[20],"8.56 upbm affinity estimate (log intensity, higher = more binding, comparable within an allelic series)"
